From PubChem BioAssay (Tox21)
Records with an inconclusive call do not appear. Values without a mark were called inactive. The call rests on the fitted dose curve; in most records, active means well fitted inhibition curve with a large enough effect in the signal ratio in the repeat runs, with a control signal flat; inconclusive means weak or mixed curves, or effect the other way; inactive means flat fitted curve, though single readings scatter; the % refers to the signal ratio.

These compounds were tested against D(2) dopamine receptor (Homo sapiens) (UniProt P14416) (assay: Dopamine D2 receptor (DRD2) small molecule antagonists, cell-based qHTS assay (AID 1963595)). Conditions: HEK293-DRD2 cAMP HTRF antagonist mode; series mostly up to 92.4 µM; activity change, negative = inhibition: at the top concentration.
From the text: National Center for Advancing Translational Sciences [NCATS]
Division of Preclinical Innovation [DPI]
U.S. Environmental Protection Agency [EPA]
National Institutes of Environmental Health Sciences [NIEHS]
National Toxicology Program [NTP]
U.S. Food and Drug Administration [FDA]
DRD2 is the D2 subtype of the dopamine receptor, which is coupled to Gi subtype of G protein-coupled receptor. This G protein-coupled receptor inhibits adenylyl cyclase activity. The DRD2-HEK293 cell line stably expressing D2 dopamine receptor can be used for screening agonists and antagonists of interactions between D2 and its ligands. The Hek293-DRD2 cAMP assay is based on HTRF technology. It measures changes of cAMP accumulation in response to Gi coupled GPCR activation or inhibition.
Tox21 Assay Protocol Summary:
DRD2-Hek293 cells were dispensed at 600 cells/3uL/well in 1536-well white plates using a Multidrop Dispenser. After the assay plates were incubated at a 37 C/5% CO2 incubator for 24 h, 1 uL of Ro20-1724 at final concentration of 0.1 mM was transferred to the assay plate by a Flying Reagent Dispenser. Following Ro20-1724 addition, 23 nL of compound dissolved in DMSO, positive controls or DMSO only was added to the assay plates via Wako pintool station. The assay plates were incubated at room temperature for 10 min. Next, 1 uL of mixture of NKH477 (final concentration at 200 nM) and quinpirole (final concentration at 12 nM) was added into the plates. After the assay plates were incubated at room temperature for an additional 30 min, 2.5 ul/well of cAMP-d2 and 2.5 ul/well of anti-cAMP-cryptate were added respectively into the assay plates using a Flying Reagent Dispenser. The plates were incubated at room temperature for 1 h. The fluorescence intensity in the plates was measured at 340 nm excitation and 665 & 620 nm emission by an Envision plate reader.
On the % scale 0 is the no-effect control and ±100 the full control effect.

Chain of D(2) dopamine receptor (Homo sapiens) (P14416 whole entry, looked up): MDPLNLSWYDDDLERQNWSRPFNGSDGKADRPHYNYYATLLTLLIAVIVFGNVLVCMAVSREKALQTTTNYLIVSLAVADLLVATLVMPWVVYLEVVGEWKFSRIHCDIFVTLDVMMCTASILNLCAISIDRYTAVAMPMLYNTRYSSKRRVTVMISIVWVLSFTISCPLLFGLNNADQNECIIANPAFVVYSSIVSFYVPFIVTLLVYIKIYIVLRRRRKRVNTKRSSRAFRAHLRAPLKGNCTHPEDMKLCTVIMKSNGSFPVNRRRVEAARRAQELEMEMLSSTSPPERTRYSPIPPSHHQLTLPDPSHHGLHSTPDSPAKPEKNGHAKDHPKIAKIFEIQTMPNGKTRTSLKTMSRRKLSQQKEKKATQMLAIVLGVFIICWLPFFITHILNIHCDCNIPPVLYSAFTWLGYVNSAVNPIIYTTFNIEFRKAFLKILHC

| Compound | activity change, negative = inhibition |
| --- | --- |
| Cc1ccc(C(=O)c2ccc(CC(=O)O)n2C)cc1 | 2.25% [at 42.5 µM] |
| Nc1cc(C(F)(F)F)ccc1S | 0.405% [at 42.5 µM] |
| CC1=C(/C=C/C(C)=C/C=C/C(C)=C\C(=O)O)C(C)(C)CCC1 | -10.9% |
| CC(C)C1OCCN1CCOC(=O)NCCCCCCNC(=O)OCCN1CCOC1C(C)C (stereo not given) | -4.35% |
| CC(C)C(=O)OCc1ccccc1 | -1.36% |
| C=CCCCCCCCCC=O | 2.78% |
| CC(C(=O)O)c1ccc2c(c1)CC(=O)c1ccccc1S2 (stereo not given) | 12.4% [at 42.5 µM] |
| Clc1nnc(Cl)c2ccccc12 | -0.0221% |
| O=C(N[C@@H](Cc1ccccc1)[C@@H](O)C(=O)N1C[C@@H](O)[C@@H](O)C1)c1cc2cc(Cl)ccc2[nH]1 | 17.2% |
| O=S(=O)(c1ccccc1)c1ccc(Cl)cc1 | -0.0634% |
| O=S(=O)(O)c1ccc(Cl)cc1 | 5.33% |
| CCCCCCCCCCCCCCCCCC(=O)OCCCCCCCCCCCCCC(C)C | 0.93% |
| CCCCCc1ccco1 | 0.155% [at 42.5 µM] |
| CCc1nnc(NS(=O)(=O)c2ccc(N)cc2)s1 | -0.0969% [at 42.5 µM] |
| O=C(CCCCC(=O)Nc1c(I)cc(I)c(C(=O)O)c1I)Nc1c(I)cc(I)c(C(=O)O)c1I | 3.9% [at 42.5 µM] |
| CCOC(=O)CCC(=O)OCC | 1.91% |
| Nc1ncnc2c1ncn2[C@@H]1O[C@H](CO)[C@@H](O)[C@H]1O | 0.416% [at 42.5 µM] |
| CNC(=O)c1ccccc1Sc1ccc2c(/C=C/c3ccccn3)n[nH]c2c1 | 4.25% [at 42.5 µM] |
| O=C(O)CNCC(=O)O | -7.14% [at 8.38 µM] |
| CCC(C)COC(=O)CC(C)C (stereo not given) | 3.82% |

| Compound | activity change, negative = inhibition |
| --- | --- |
| CC(=O)O[C@@H]1CC2CCC1(C)C2(C)C (stereo not given in full) | 13.9% |
| CCCCCCC(CO)CCCC (stereo not given) | 0.0894% |
| Clc1cccnc1 | 7.84% |
| CCOC(=O)/C=C/C(=O)O | 13% |
| CCCCCC[C@@H](O)C/C=C\CCCCCCCC(=O)OCC(O)CO (stereo not given in full) | 12.9% |
| Nc1nc(Cl)nc2c1ncn2[C@@H]1O[C@H](CO)[C@@H](O)[C@@H]1F | -2.8% [at 42.5 µM] |
| CCCCCCC(CCCCCCCCCCC(=O)OCC(COC(C)=O)OC(C)=O)OC(C)=O (stereo not given) | -12.3% [at 42.5 µM] |
| CNC(=O)c1ccccc1 | -7.29% |
| CCCCOCC(C)O (stereo not given) | -0.626% |
| CC1OC(=O)C(C)OC1=O (stereo not given) | 7.39% |
| O=C(NCCCN1CCOCC1)c1ccc(Cl)cc1 | -0.941% [at 42.5 µM] |
| CC(C)(C)c1cc(CCC(=O)OCCSCCOC(=O)CCc2cc(C(C)(C)C)c(O)c(C(C)(C)C)c2)cc(C(C)(C)C)c1O | -10.1% [at 42.5 µM] |
| CCOC(=O)c1ccccc1 | 4.52% |
| Cc1nc(C)nc(N2C[C@@H](C)N(c3ccnc([C@@H](C)O)n3)[C@@H](C)C2)n1 | 15.3% [at 42.5 µM] |
| Nc1cc(C(=O)O)c(O)c(S(=O)(=O)O)c1 | -0.271% |
| FC1(F)C(F)(F)C(F)(F)C2(F)C(F)(C1(F)F)C(F)(F)C(F)(F)C1(F)C(F)(F)C(F)(F)C(F)(F)C(F)(F)C12F (stereo not given) | -0.839% |
| COC(=O)C1=C(C)NC(C)=C(C(=O)OCCN2CCN(C(c3ccccc3)c3ccccc3)CC2)C1c1cccc([N+](=O)[O-])c1 (stereo not given) | 1.01% [at 42.5 µM] |
| CCN1CC(CCN2CCOCC2)C(c2ccccc2)(c2ccccc2)C1=O (stereo not given) | 14.8% [at 42.5 µM] |
| c1ccc(CCCc2ccccn2)cc1 | 2.19% |
| Cc1cccc(C)c1NC(=O)c1cc(S(N)(=O)=O)c(Cl)cc1O | -1.66% [at 42.5 µM] |
